Source: PubChem
Only some compounds are listed: those with a hit (about 6.8% of all), similar ones and a draw of the others.
PMK inhibit: S. pneumoniae PMK inhibitors, primary screen, biochemical, mevalonate pathway, pilot trial included. inhibition, % at 10 µM. purified PMK, PK/LDH-coupled NADH absorbance 340 nm. 0.49% of 65,000 active;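 active = top-ranked compounds by inhibition in the single 10 µM screen, taking a fixed number of the strongest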
Spn DPM-DC inh: S. pneumoniae DPM-DC inhibitors, primary screen, biochemical, PK/LDH-coupled NADH fluorescence. calls only at 10 µM. AID 556, 2006. diphosphomevalonate decarboxylase (Streptococcus pneumoniae D39). purified DPM-DC. 0.49% of 65,000 active;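 active = the 320 compounds with the highest percent inhibition in the single-dose primary screen, excluding strongly autofluorescent ones, cut at about 32% in these data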;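 also: kinetic rate of NADH fluorescence loss reporting ADP formed by the decarboxylase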
MK inhibit: S. pneumoniae MK inhibitors, primary screen, biochemical, PK/LDH-coupled NADH absorbance; purified MK, PK/LDH-coupled NADH absorbance 340 nm; inhibition, % at 10 µM; 0.48% of 65,000 active;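 active = ranked among the strongest by inhibition in the single 10 µM screen, a fixed top-ranked set picked for dose follow-up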
NADH enzymes: inhibitors of PK/LDH coupling enzymes, profiling panel, artefact control, biochemical, MLSMR library; coupled PK/LDH NADH assays, four targets; 0.02% of 65,000 active; AID 774, 2007; IC50, µM (top dose mostly 10 µM);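 active = single-dose screening hits from any of four coupled enzyme assays that gave an IC50 when retested across doses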;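 also: the DPM-DC format reads NADH fluorescence rather than 340 nm absorbance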
A340 absorber: compound light absorbance at 340 nm, profiling panel, artefact control, biochemical, MLSMR library, data from PS, PMK, MK assays. compound absorbance at 340 nm, fold over control. fold change at 10 µM. 65,000 tested, under 10 active;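 active = at 10 µM dose, initial 340 nm absorbance at least 2 fold that of control wells; inactive = change under 2 fold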;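 also: initial absorbance extrapolated from kinetic A340 decline of NADH oxidation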
Fluor 339 460: intrinsic fluorescence of library compounds, ex339/em460 – biochemical, MLSMR library, data from DPM-DC assay, artefact control, profiling panel; compound autofluorescence, ex339/em460 nm, NADH buffer; active compounds read high; 1 = no-compound wells, NADH background; fluorescence fold increase at 10 µM; 5.5% of 65,000 active; AID 709, 2007;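 active = at 10 µM, mean starting fluorescence two-fold or more over control wells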;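 also: signal is the first read of a kinetic run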
Of the large screens only hits and unclear results are named; the others gave an inactive call.

c1csc(-c2nnc(-c3ccc(N4CCOCC4)cc3)o2)c1	Fluor 339 460 3.7 (not shown: Spn DPM-DC inh)
CCOc1ccccc1N1CCN(Cc2cccc(OC)c2OC)CC1	MK inhibit 49.0
CCCCCNC(=O)CCCCn1c(=O)[nH]c2cc(OCC)c(OCC)cc2c1=O	Fluor 339 460 2.1
COC(=O)c1c(NC(=O)c2ccc(Br)o2)sc(C)c1C	none
COC(=O)C1(C)Nc2ccccc2C(=O)N1c1ccccc1OC (centres undefined)	Fluor 339 460 2.09 (not shown: Spn DPM-DC inh)
Cc1oc2c(O)c(O)ccc2c(=O)c1-c1ccccc1	PMK inhibit 29.0
CCOC(=O)C1CCN(S(=O)(=O)c2ccc(-c3nc4ccccc4s3)s2)CC1	Fluor 339 460 2.2
CCCCc1c(C)c2ccc(OC)c(/C(C)=N\O)c2oc1=O	Fluor 339 460 2.48 (no result: MK inhibit)
CCOC(=O)c1[nH]nc(C(=O)c2ccc(Br)cc2)c1O	PMK inhibit 29
O=c1cc(O)nc(SC23CC4CC(CC(C4)C2)C3)[nH]1	none
Cc1cc(NCCN2CCOCC2)n2nc(C)c(-c3ccccc3)c2n1	none
CCc1ccccc1NC(=O)c1cnc2scc(C)n2c1=O	none
COc1ccc2c(c1)OCC1=C2CCC2(C)C(=O)CC=C12 (centres undefined)	Fluor 339 460 3.6 (not shown: Spn DPM-DC inh)
CCCCn1c(NC(=O)c2ccccc2Cl)c(C#N)c2nc3ccccc3nc21	Fluor 339 460 3.95 (not shown: Spn DPM-DC inh)
CCOC(=O)c1sc(C)c2c1NC(C)(c1cccs1)NC2=O (centres undefined)	Fluor 339 460 2.97 (not shown: Spn DPM-DC inh)
O=C(Cc1cccs1)Nc1nnc(-c2ccncc2)s1	Fluor 339 460 2.21 (not shown: Spn DPM-DC inh)
COc1ccc(-c2c3c(=O)n(C)c(=O)n(C)c3cn2-c2ccccc2)cc1	Fluor 339 460 3.82 (not shown: Spn DPM-DC inh)
COc1ccccc1NC(=O)Cn1nnc(-c2ccccc2NC(=O)c2cccs2)n1	none
CC1(C)CC2(CCO1)OC(=O)CC2C(=O)NCc1ccccc1 (centres undefined)	none
CCOC(=O)N1CCC(NC(=O)c2ccc3c(c2)N(CC)CCS3)CC1	Fluor 339 460 2.4 (not shown: Spn DPM-DC inh)
COc1ccc(NC(=O)c2oc3cc(C)c(C)cc3c2C)c(OC)c1	Fluor 339 460 3.8 (not shown: Spn DPM-DC inh)
CCOC(=O)c1[nH]c2ccc(OC)cc2c1N=CN(C)C	Fluor 339 460 2.8
CCN(Cc1cc2cc(OC)ccc2[nH]c1=O)C(=O)Cc1ccc(OC)cc1	Fluor 339 460 2.42
CCCCSc1nc(N)c(C#N)c(-c2cccs2)c1C#N	none
COc1cc(-c2nc(S(=O)(=O)c3ccc(C)cc3)c(N(C)C)o2)cc(OC)c1OC	none
O=C(NC1CC1)C1C2C3C4CC5C3C5C4C12 (centres undefined)	none
COc1ccc(-c2nnc(NC(=O)c3ccc(S(=O)(=O)N4CCc5ccccc5C4)cc3)o2)cc1	Fluor 339 460 3.1
CC(C)(C)NC(=O)c1ccc2c(c1)N(CC(=O)N1CCN(c3ccccc3F)CC1)C(=O)C(C)(C)O2	none
CC(=O)C1=C(O)C(=O)N(Cc2ccco2)C1c1ccc(F)cc1 (centres undefined)	none
Nc1c(C(=O)Nc2ccccc2)sc2nc(-c3ccco3)ccc12	Fluor 339 460 3.7 (not shown: Spn DPM-DC inh)
COc1cccc(Cn2nnc(C(=O)NCc3ccccc3Cl)c2N)c1	none
COC(=O)C1=C(C)NC(C)=C(C(=O)OC)C1c1ccc(NC(C)=O)cc1	Fluor 339 460 2.1
CCCC(=O)Nc1ccc(-c2nc3cc(C)c(C)cc3o2)c(O)c1	Fluor 339 460 2.2 (not shown: Spn DPM-DC inh)
COc1ccc(-c2csc(Cc3nnc(N4CCOCC4)n3-c3ccccc3)n2)cc1	none
c1ccc2c(c1)[nH]c1c(N3CCCC3)ncnc12	none
CCCC(=O)NCCCc1nc2ccccc2n1C(C)C	none
COCCNc1cc(C)c(C#N)c2nc3ccccc3n12	Fluor 339 460 2.33 (not shown: Spn DPM-DC inh)
COc1ccc(S(=O)(=O)NCCCN2CCOCC2)c2ccccc12	none
C=CCn1c(=N)c(C(=O)OCC)cc2c(=O)n3cc(C)ccc3nc21	Fluor 339 460 2.06 (not shown: Spn DPM-DC inh)
COc1cc2ccccc2cc1C(=O)Nc1cccnc1	none
Cc1cc(=O)oc2cc(OCC(=O)N3CCCC(C)C3)ccc12 (centres undefined)	Fluor 339 460 2.69
O=C(Nc1ccc(N2CCN(C(=O)c3ccccc3)CC2)cc1)c1cc2ccccc2o1	Fluor 339 460 2.4
CCOC(=O)N1CCN(C(=O)c2cnn(-c3ccccc3)c2NC(=O)c2ccccc2F)CC1	none
CC1(C)Cc2nc(N3CCOCC3)c(C#N)cc2CO1	Fluor 339 460 3.69 (not shown: Spn DPM-DC inh)
Cc1nc2c3c(-c4ccccc4)nc(N4CCOCC4)nc3nn2c(C)c1CCC(=O)O	Fluor 339 460 3.69
CC(=O)c1cc2c(cc1NC(=O)CSc1nnc(C)s1)OCO2	Fluor 339 460 2
CC(OC(=O)c1cccc(NS(C)(=O)=O)c1)C(=O)Nc1ccc(N2CCOCC2)cc1 (centres undefined)	none
Cc1ccc2[nH]c(C(=O)O)c(NC(=O)CN3CCN(c4cccc(C)c4C)CC3)c2c1	none
CCC(=O)N1CCc2cc(S(=O)(=O)N3CCN(c4ccccn4)CC3)ccc21	none
CC1(C)Cc2c(c(N3CCOCC3)nc3sc(C(=O)N4CCCCC4)c(N)c23)CO1	Fluor 339 460 2.13 (not shown: Spn DPM-DC inh)
CN(C)CCNS(=O)(=O)c1ccc(Cl)cc1	none
Nc1nc(CSc2nc3ccccc3[nH]2)nc(N2CCOCC2)n1	none
CC(C)(C)c1csc(NC(=O)Cn2cnc3ccccc3c2=O)n1	none
COc1cc(CN2CC(C)OC(C)C2)cc(OC)c1 (centres undefined)	MK inhibit 45
COCCNC(=O)c1c(N)n(-c2cccc(C)c2)c2nc3ccccc3nc12	Fluor 339 460 3.9 (not shown: Spn DPM-DC inh)
CCCCn1c2nc3ccccc3nc2c2c(=O)n(C(C)CC)cnc21 (centres undefined)	Fluor 339 460 2.1 (not shown: Spn DPM-DC inh)
CCOCCCNC(=O)C1CCN(S(=O)(=O)N2CC(C)CC(C)C2)CC1 (centres undefined)	PMK inhibit 28
CCC(C)(C)n1nnnc1CN(Cc1cccs1)Cc1cc2cc(OC)ccc2[nH]c1=O	none
COc1ccccc1S(=O)(=O)Cc1ccc(C(=O)NCCN2CCCCCC2)o1	none
O=C(CCCn1c(=S)[nH]c2cc3c(cc2c1=O)OCO3)N1CCc2ccccc2C1	none
CCCCOc1ncnc2c1[nH]c1ccccc12	Fluor 339 460 2.34
CCNC(=O)c1cc2c(=O)n3cccc(C)c3nc2n(Cc2ccc(C)cc2)c1=N	Fluor 339 460 3.8 (not shown: Spn DPM-DC inh)
COc1ccccc1C1CC(c2ccccc2)Nc2ncnn21 (centres undefined)	none
